TRPML1 blocker: inhibitors of human TRPML1 channel; TRPML1-inducible cells, Ca2+ dye fluorescence, FDSS; hits give low values; inhibition of EC80 agonist-evoked calcium signal; Q9GZU1; activity change, negative = inhibition, % (test concentration not listed); actives 0.02% (n = 390,000); in the data active means activity change below about -50%; inconclusive means between about -30% and that limit;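 further: stimulus is agonist 54-4 at its EC80 concentration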
Target sequence (Q9GZU1 whole entry, looked up): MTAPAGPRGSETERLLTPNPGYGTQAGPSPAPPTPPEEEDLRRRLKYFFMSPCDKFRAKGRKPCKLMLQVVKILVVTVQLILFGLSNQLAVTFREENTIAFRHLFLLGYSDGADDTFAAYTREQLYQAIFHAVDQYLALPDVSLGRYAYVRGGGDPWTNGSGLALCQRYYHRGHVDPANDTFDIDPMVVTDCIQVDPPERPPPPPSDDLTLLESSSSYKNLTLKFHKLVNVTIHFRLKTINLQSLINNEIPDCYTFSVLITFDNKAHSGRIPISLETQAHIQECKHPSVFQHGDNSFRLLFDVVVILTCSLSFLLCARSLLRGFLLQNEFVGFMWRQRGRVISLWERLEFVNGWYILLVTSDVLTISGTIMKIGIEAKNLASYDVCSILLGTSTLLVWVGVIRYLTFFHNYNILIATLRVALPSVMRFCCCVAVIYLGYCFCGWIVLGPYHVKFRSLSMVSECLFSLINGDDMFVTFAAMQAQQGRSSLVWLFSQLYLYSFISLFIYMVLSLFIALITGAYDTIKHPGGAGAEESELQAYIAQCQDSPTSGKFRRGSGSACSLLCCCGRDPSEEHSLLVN
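TRPML1-DL cells, Tet-induced overnight (~16 h, 37 °C) at 1,500 cells/well, were loaded with Ca8 no-wash dye plus quencher for 45-90 min at room temperature. Compounds were pinned during FDSS kinetic reading; agonist 54-4 at EC80 (4 uM final) then added.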
TRPML1 agonist: activates the human TRPML1 channel; Q9GZU1; TRPML1-expressing cells, Ca2+ dye fluorescence, FDSS; activation, % (test concentration not listed); actives 0.12% (n = 410,000); in the data active means activation above about 50%; inconclusive means mostly about 30% to 49%
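Kinetic FDSS Ca2+ read in Tet-induced TRPML1-DL cells (ABD Ca8 dye plus quencher, 45-90 min RT loading): baseline, then compound, then 110 s agonist window; EC80 agonist 54-4 at 4uM final added afterwards for a 110 s antagonist window.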
TRPV1 ag: activates the human vanilloid receptor TRPV1; TRPV1-expressing cells, Fluo-8 calcium influx, agonist mode; activation, % at 8.33 µM; actives 0.19% (n = 320,000); AID 540275; in the data active means activation above about 80%; inconclusive means between about 30% and that limit
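Fluo-8 calcium influx in TRPV1-expressing cells, kinetic read (ex 480/em 520 nm). Compound added and read 3 min for agonist activity, followed by capsaicin at EC20 final and 2 min further read for enhancement.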
TRPV1 PAM: human TRPV1 potentiation; Q8NER1; TRPV1-expressing cells, Fluo-8 calcium influx, capsaicin EC20 potentiation; potentiation, % at 8.33 µM; actives 0.02% (n = 320,000); AID 540277; in the data active means potentiation above about 80%; inconclusive means between about 30% and that limit
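Fluo-8 calcium influx in TRPV1-expressing cells, kinetic read (ex 480/em 520 nm). Compound added and read 3 min for agonist activity, followed by capsaicin at EC20 final and 2 min further read for enhancement.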
Numbers stand for hits. This is a sample that favours compounds with a hit; in the whole collection about 0.31% have one here.

How did N#C/C(=C/c1ccc(N2CCCCC2)o1)C(=O)Nc1ccc(Cl)cc1 do in these assays?
TRPML1 blocker: inactive; TRPML1 agonist: 61; TRPV1 ag: inconclusive; TRPV1 PAM: inactive

What do the screens show for `CC(C)/C=C1\CC/C(=C\c2ccc(N(C)C)cc2)C1=O`?
TRPML1 blocker: inactive; TRPML1 agonist: 64; TRPV1 ag: inconclusive; TRPV1 PAM: inactive

How did CC(C)(C)c1cc(CCC(=O)NCc2ccncc2)cc(C(C)(C)C)c1O do in these assays?
TRPML1 blocker: inactive; TRPML1 agonist: inactive; TRPV1 ag: 91; TRPV1 PAM: inactive

Results for CN(C)c1ccc(/C=C/C(=O)c2cccc(Br)c2)cc1 ?
TRPML1 blocker: inactive; TRPML1 agonist: inactive; TRPV1 ag: 87; TRPV1 PAM: inactive

How did Cc1cc(C)cc(Nc2ncnc3nc[nH]c23)c1 do in these assays?
TRPML1 blocker: inactive; TRPML1 agonist: inactive; TRPV1 ag: inconclusive; TRPV1 PAM: inactive

Results for COc1ccc(NC(=O)c2ccc3c(c2)CCN3S(C)(=O)=O)cc1 ?
TRPML1 blocker: inactive; TRPML1 agonist: inactive

Results for CN(C)c1ccc(/C=C/c2cccc3cc4ccccc4nc23)cc1 ?
TRPML1 agonist: inactive

Results for CCCCCCCCCC[n+]1ccc(/C=C/c2c(C)[nH]c3ccccc23)c2ccccc21 ?
TRPML1 agonist: inactive

How did CC(C)(C)c1ccc(S(=O)(=O)N2CCN(C3CCCC3)CC2)cc1 do in these assays?
TRPML1 blocker: inactive; TRPML1 agonist: inactive; TRPV1 ag: inactive; TRPV1 PAM: inactive

What do the screens show for `COc1ccc(CCNC(=O)CCc2ccc(S(=O)(=O)NC(C)C)cc2)cc1OC`?
TRPML1 blocker: inactive; TRPML1 agonist: inactive; TRPV1 ag: inactive; TRPV1 PAM: inactive

How did CCOC(=O)/C(=C/C=C1\Sc2cc(OCC)c(OCC)cc2N1CC)C(C)=O do in these assays?
TRPML1 blocker: inactive; TRPML1 agonist: 77; TRPV1 ag: inconclusive; TRPV1 PAM: inactive

Results for O=C(Nc1cccnc1)c1ccc(N2CCOCC2)c([N+](=O)[O-])c1 ?
TRPML1 blocker: inactive; TRPML1 agonist: inactive; TRPV1 ag: inconclusive; TRPV1 PAM: inactive

Results for COC(=O)c1[nH]c2ccc(C)cc2c1NC(=O)CN1CCCC(C)(C)C1 ?
TRPML1 blocker: inactive; TRPML1 agonist: inactive; TRPV1 ag: 89; TRPV1 PAM: inactive

How did CC(C)(C)n1ncc2c(=O)n(Cc3cccc(OC(F)F)c3)cnc21 do in these assays?
TRPML1 blocker: inactive; TRPML1 agonist: inactive

Results for CCN(CC)c1ccc2cc(C(C)=O)c(=O)oc2c1 ?
TRPML1 blocker: inactive; TRPML1 agonist: 72; TRPV1 ag: inconclusive; TRPV1 PAM: inactive

Results for CC(C)COc1cccc(C(=O)Nc2ccc(-c3nc4ncccc4o3)cc2)c1 ?
TRPML1 blocker: inactive; TRPML1 agonist: inactive

How did COc1ccc(N=Nc2nc3ccc(Br)cc3n2C)cc1 do in these assays?
TRPML1 blocker: inactive; TRPML1 agonist: 54; TRPV1 ag: inactive; TRPV1 PAM: inactive

Results for CC(C)COc1ccc(CC(=O)NO)cc1 ?
TRPML1 agonist: inactive

Results for CN(C)c1cc(N2CCOCC2)nc(C#N)n1 ?
TRPML1 agonist: inactive

What do the screens show for `Cc1ccc(/C=C/c2onc(C)c2S(=O)(=O)N2CCC(C(=O)N3CCOc4ccc(C)cc43)CC2)cc1`?
TRPML1 blocker: inactive; TRPML1 agonist: inactive

How did CCc1nc(Nc2ccc3c(c2)OCCO3)c2oc3ccccc3c2n1 do in these assays?
TRPML1 blocker: inactive; TRPML1 agonist: inactive; TRPV1 ag: 89; TRPV1 PAM: inactive

How did O=C(CN1C(=O)C2CCCCN2c2ccc(C(=O)N3CCCC3)cc21)NCc1cccc(Cl)c1 (centres undefined) do in these assays?
TRPML1 blocker: inactive; TRPML1 agonist: inactive

How did CC(C)Sc1ccc(C(=O)Nc2ccc(F)cc2F)cn1 do in these assays?
TRPML1 blocker: inactive; TRPML1 agonist: inactive; TRPV1 ag: 85.5; TRPV1 PAM: inactive

What do the screens show for `CSCc1ccc(C(=O)N2CCCC(Nc3ccc4c(c3)OCCO4)C2)o1` (centres undefined)?
TRPML1 blocker: inactive; TRPML1 agonist: inactive; TRPV1 ag: 91; TRPV1 PAM: inactive

How did Cc1ccc(NC(=O)C2=CCN(S(=O)(=O)c3ccc(F)cc3)CC2)c(C)c1 do in these assays?
TRPML1 blocker: inactive; TRPML1 agonist: inactive; TRPV1 ag: inconclusive; TRPV1 PAM: inactive

Results for Cc1ccc(-c2c(C(=O)N/N=C/c3ccoc3)nnn2-c2nonc2N)cc1 ?
TRPML1 blocker: inactive; TRPML1 agonist: inactive; TRPV1 ag: 88; TRPV1 PAM: inactive

What do the screens show for `CC(C)NC(=S)NC(c1ccccc1)(c1ccccc1)c1ccccc1`?
TRPML1 blocker: inactive; TRPML1 agonist: 70.1; TRPV1 ag: inconclusive; TRPV1 PAM: inactive

What do the screens show for `CN(C)c1ccc(/C=C/c2ncnc3ccccc23)cc1`?
TRPML1 agonist: 82

How did COc1cc(/C=C2/SC(=S)N(Cc3ccccc3)C2=O)cc(Cl)c1O do in these assays?
TRPML1 blocker: inactive; TRPML1 agonist: 65; TRPV1 ag: inconclusive; TRPV1 PAM: inactive

How did CCOC(=O)N1CCN(C(=O)c2c(C)nn(-c3cccc(C)c3)c2-n2cccc2)CC1 do in these assays?
TRPML1 blocker: inactive; TRPML1 agonist: inactive

How did NC(=O)C1CCN(C(=O)c2ccc3nc(-c4ccccc4)c(-c4ccccc4)nc3c2)CC1 do in these assays?
TRPML1 blocker: inactive; TRPML1 agonist: inactive; TRPV1 ag: 80.6; TRPV1 PAM: inactive

What do the screens show for `Cn1c(=O)c2c(nc3sccn32)n(C)c1=O`?
TRPML1 blocker: inactive; TRPML1 agonist: inactive; TRPV1 ag: inactive; TRPV1 PAM: 88.5

How did CN(C)c1ccc(/C=C/c2ccnc3ccc(Cl)cc23)cc1 do in these assays?
TRPML1 agonist: inactive

How did CCN(CC)c1ccc2cc(C=O)c(=O)oc2c1 do in these assays?
TRPML1 blocker: inactive; TRPML1 agonist: 113; TRPV1 ag: inconclusive; TRPV1 PAM: inactive

What do the screens show for `Cn1c(NCc2ccccc2O)nc2ccccc21`?
TRPML1 blocker: inactive; TRPML1 agonist: inactive; TRPV1 ag: inactive; TRPV1 PAM: inactive

Results for O=C(/C=C/c1ccc(Cl)cc1)NCc1ccncc1 ?
TRPML1 blocker: inactive; TRPML1 agonist: inactive; TRPV1 ag: 82; TRPV1 PAM: inactive

What do the screens show for `O=c1[nH]c(=S)c2[nH]cnc2[nH]1`?
TRPML1 agonist: inactive

Results for CCC1CCCCN1Cc1cn2c(-c3ccc(Br)cc3)nnc2s1 (centres undefined) ?
TRPML1 blocker: inactive; TRPML1 agonist: inactive

How did Cc1cc(C)n(-c2nc3sc4c(c3c3nnc(SCC(N)=O)n23)CC(C)(C)OC4)n1 do in these assays?
TRPML1 blocker: inactive; TRPML1 agonist: inactive; TRPV1 ag: inactive; TRPV1 PAM: inactive

What do the screens show for `COc1ccc(NC(=O)/C(C#N)=C\c2ccc(N3CCOCC3)o2)cc1`?
TRPML1 blocker: inactive; TRPML1 agonist: 65; TRPV1 ag: inconclusive; TRPV1 PAM: inactive

What do the screens show for `CCc1ccc(NC(=O)c2ccc(S(=O)(=O)NCc3cccnc3)cc2)cc1`?
TRPML1 blocker: inactive; TRPML1 agonist: inactive; TRPV1 ag: 87; TRPV1 PAM: inactive

Source: PubChem BioAssay
